This note sets out measurements from PubChem BioAssay (NCATS).

Each structure is given as a SMILES string. Results filed as inconclusive are left out. The source made the active and inactive calls. Calls come from the whole dose curve; as a rule, active = well fitted curve in the direction sought with a large enough effect; inconclusive = small, poorly fitted or top-dose-only effect, or another doubt; inactive = no such curve, though single readings can be large; an effect the other way counts as inactive or inconclusive.

Experiment [1] is described as follows: Quantitative High-Throughput drug screen in 47 multiple myeloma cell lines against the NCATS MIPE library collection: Delta47_JCRB cell viability assay (AID 1918925; note: nearly all actives have a fitted effect of over 45% in size; note: potency is the fitted concentration of half-maximal effect). In short, it runs like this:
(§1)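 Approved and investigational drugs from MIPE 4.0 were added by pin tool to 500 cells per well. After 48 hours at 37C, ATP-based CellTiter-Glo luminescence indicated remaining viability.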

A short description of experiment [2]: Quantitative High-Throughput drug screen in 47 multiple myeloma cell lines against the NCATS MIPE library collection: EJM_DSMZ cell viability assay (AID 1918926; note: nearly all actives have a fitted effect of over 30% in size; note: potency is the fitted concentration of half-maximal effect). The essentials: as §1
Experiment [3] can be described thus: Quantitative High-Throughput drug screen in 47 multiple myeloma cell lines against the NCATS MIPE library collection: ARP1_JJKsccF8 cell viability assay (AID 1918928; note: nearly all actives have a fitted effect of over 40% in size; note: potency is the fitted concentration of half-maximal effect). In short, it runs like this: (§2)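 Here, 48 h treatment with MIPE 4.0 agents at 37 °C preceded an ATP luminescence read. Plating density was 500 cells per well.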
Experiment [4] is described as follows: Quantitative High-Throughput drug screen in 47 multiple myeloma cell lines against the NCATS MIPE library collection: ARD_JJKsccE7 cell viability assay (AID 1918929; note: potency is the fitted concentration of half-maximal effect). The essentials: as §1
A short description of experiment [5]: Quantitative High-Throughput drug screen in 47 multiple myeloma cell lines against the NCATS MIPE library collection: Karpas417_ECACC cell viability assay (AID 1918961). Conditions: Karpas417 myeloma viability, CellTiter-Glo ATP luminescence, 48 h; viability (% of DMSO): at 45.8 µM (top of the series). The essentials:
(§3)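 Myeloma cells (500 per well) were exposed to MIPE 4.0 compounds by pin transfer and incubated 48 hours at 37C, 5% CO2. Viability was read as ATP by CellTiter-Glo luminescence, normalised to DMSO (100%) and media-only (0%) wells.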

Experiment [6] can be described thus: Quantitative High-Throughput drug screen in 47 multiple myeloma cell lines against the NCATS MIPE library collection: JIM3_ECACC cell viability assay (AID 1918963; note: nearly all actives have a fitted effect of over 35% in size; note: potency is the fitted concentration of half-maximal effect). In short, it runs like this: (§4)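 CellTiter-Glo luminescence (ATP) after 48 h compound exposure, 37C/5% CO2; 500 cells/well; MIPE 4.0 approved/investigational drugs pinned in; DMSO = 100%, media only = 0% viability.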

A short description of experiment [7]: Quantitative High-Throughput drug screen in 47 multiple myeloma cell lines against the NCATS MIPE library collection: INA6_PLB cell viability assay (AID 1918965; note: nearly all actives have a fitted effect of over 55% in size; note: potency is the fitted concentration of half-maximal effect). The essentials: as §3
The nature of experiment [8]: Quantitative High-Throughput drug screen in 47 multiple myeloma cell lines against the NCATS MIPE library collection: JJN3_DSMZ cell viability assay (AID 1918966; note: nearly all actives have a fitted effect of over 50% in size; note: potency is the fitted concentration of half-maximal effect). The essentials:
as §1

Experiment [9] in a line: Quantitative High-Throughput drug screen in 47 multiple myeloma cell lines against the NCATS MIPE library collection: Karpas25_ECACC cell viability assay (AID 1918968; note: nearly all actives have a fitted effect of over 35% in size; note: potency is the fitted concentration of half-maximal effect). The essentials:
as §1

Experiment [10] in a line: Quantitative High-Throughput drug screen in 47 multiple myeloma cell lines against the NCATS MIPE library collection: KMS12BM_JCRB cell viability assay (AID 1918971). Note: nearly all actives have a fitted effect of over 35% in size. Note: potency is the fitted concentration of half-maximal effect. The essentials: as §1
Experiment [11] in a line: Quantitative High-Throughput drug screen in 47 multiple myeloma cell lines against the NCATS MIPE library collection: AMO1_DSMZ cell viability assay (AID 1918927; note: nearly all actives have a fitted effect of over 30% in size; note: potency is the fitted concentration of half-maximal effect). The essentials:
as §1

Experiment [12] in a line: Quantitative High-Throughput drug screen in 47 multiple myeloma cell lines against the NCATS MIPE library collection: Karpas620_DSMZ cell viability assay (AID 1918959). Note: nearly all actives have a fitted effect of over 30% in size. Note: potency is the fitted concentration of half-maximal effect. The essentials:
as §4

The nature of experiment [13]: Quantitative High-Throughput drug screen in 47 multiple myeloma cell lines against the NCATS MIPE library collection: KMM1_JCRB cell viability assay (AID 1918960). Note: nearly all actives have a fitted effect of over 30% in size. Note: potency is the fitted concentration of half-maximal effect. In short, it runs like this:
as §2

Experiment [14] can be described thus: Quantitative High-Throughput drug screen in 47 multiple myeloma cell lines against the NCATS MIPE library collection: H1112_PLB cell viability assay (AID 1918967; note: nearly all actives have a fitted effect of over 30% in size; note: potency is the fitted concentration of half-maximal effect). In short, it runs like this: as §1
A short description of experiment [15]: Quantitative High-Throughput drug screen in 47 multiple myeloma cell lines against the NCATS MIPE library collection: KMS27_JCRB cell viability assay (AID 1918970). Note: nearly all actives have a fitted effect of over 30% in size. Note: potency is the fitted concentration of half-maximal effect. As to conditions: KMS27 myeloma cells, CellTiter-Glo ATP viability, 48 h; viability (% of DMSO): at 45.8 µM (top of the series). In short, it runs like this: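 Myeloma cells (500 per well) were exposed to MIPE 4.0 compounds for 48 h at 37 °C, 5% CO2; viability was read as ATP luminescence with CellTiter-Glo, normalized to DMSO-only (100%) and media-only (0%) wells.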

Experiment [16] is described as follows: Quantitative High-Throughput drug screen in 47 multiple myeloma cell lines against the NCATS MIPE library collection: KHM11_PLB cell viability assay (AID 1918962). Note: nearly all actives have a fitted effect of over 35% in size. Note: potency is the fitted concentration of half-maximal effect. The essentials: as §4
Experiment [17] in a line: Quantitative High-Throughput drug screen in 47 multiple myeloma cell lines against the NCATS MIPE library collection: JIM1_ECACC cell viability assay (AID 1918964; note: potency is the fitted concentration of half-maximal effect). In short, it runs like this:
as §1

For the compound `C[C@H]1O[C@@H](n2cc(F)c(=O)[nH]c2=O)[C@H](O)[C@H]1O`, the Potency in experiment [1] is 14.8 µM (active); in experiment [4], 1.32 µM (active); in [6], 11.8 µM (active); in experiment [7], 13.2 µM (active); in experiment [9] it was 18.7 µM (active); in experiment [10], 16.6 µM (active). Further, the Potency entry in experiment [2], in experiment [3], in experiment [5] and in experiment [8] was “inactive” each time.

As to `CC(C)(CO)[C@@H](O)C(=O)NCCC(=O)O`, the Potency result in experiment [2], in [11], in experiment [4], in [12], in experiment [13] and in experiment [6] was “inactive” throughout. Besides, the Potency entry in experiment [8], in experiment [14], in experiment [9], in experiment [15] and in [10] was “inactive” in each case. Further, the Potency in [3] is 1.66 µM (active).

`COc1cc(N2CCN(C)CC2)ccc1Nc1nc(N)c(C(=O)c2c(Cl)cccc2Cl)s1`: the Potency in experiment [2] is 23.5 µM (active); in experiment [11], 18.7 µM (active); in experiment [13], 18.7 µM (active); in experiment [15], 23.5 µM (active). Moreover, the Potency entry in experiment [14] was “inactive”.

For the compound `C[C@H]1COC2=C1C(=O)C(=O)c1c2ccc2c1CCCC2(C)C`, the Potency in [1] is 14.8 µM (active); in [3], 16.6 µM (active); in experiment [7], 14.8 µM (active); in experiment [8], 18.7 µM (active); in [9] it was 4.69 µM (active); in [10], 18.7 µM (active). Also, the Potency entry in experiment [4] was “inactive”.

As for `N#Cc1ccc(Oc2ccc3c(c2)COB3O)cc1`, the Potency result in experiment [2] is “inactive”. The Potency in experiment [11] is 20.9 µM (active); in experiment [7] it was 20.9 µM (active); in experiment [15], 23.5 µM (active).

With `CN[C@@H]1CN(c2ccc3c(=O)c(C(=O)O)cn(-c4nccs4)c3n2)C[C@@H]1OC`, the Potency in experiment [1] was 5.75 µM (active); in [3], 1.82 µM (active); in experiment [16], 14.4 µM (active); in [6], 14.4 µM (active); in [7], 1.44 µM (active); in experiment [8], 8.12 µM (active). Also, the Potency in [14] was 12.9 µM (active); in experiment [9], 5.12 µM (active); in experiment [10], 0.645 µM (active). In addition, the Potency entry in [4] and in [12] was “inactive” each time.

As for `O=C1NC(=O)C(=Cc2ccc(-c3ccc(F)cc3O)o2)S1`, the Potency in [1] is 0.418 µM (active); in [11], 3.32 µM (active); in experiment [7], 7.43 µM (active); in experiment [15], 2.09 µM (active); in [10] it was 37.2 µM (active). Further, the Potency result in experiment [12] and in experiment [6] was “inactive” in each case.

On to `CC[C@H](C=C[C@@H](C)[C@H]1CC[C@H]2[C@@H]3CC=C4C[C@@H](O)CC[C@]4(C)[C@@H]3CC[C@]12C)C(C)C`, for which the Potency in [2] is 7.24 µM (active); in experiment [7] it was 1.62 µM (active). The Potency result in experiment [3], in experiment [4], in experiment [12], in experiment [13], in [16] and in [8] was “inactive” throughout. The Potency entry in experiment [14], in [9], in experiment [15] and in [10] was “inactive” each time.

With `O=C(C=Cc1ccc(O)cc1)c1ccc(O)cc1O`, the Potency in experiment [1] is 13.2 µM (active); in [13], 16.6 µM (active); in experiment [6], 20.9 µM (active); in experiment [17] it was 4.69 µM (active); in experiment [7] it was 3.32 µM (active); in experiment [8], 14.8 µM (active). In addition, the Potency in experiment [9] is 23.5 µM (active); in experiment [10], 20.9 µM (active).

As for `CN1N=C(N)c2cn([C@@H]3O[C@H](COP(=O)(O)O)[C@@H](O)[C@@H]3O)c3ncnc1c23`, the Potency was 7.43 µM (active) in [2]; 0.0935 µM (active) in experiment [11]; 0.469 µM (active) in experiment [3]; 0.0833 µM (active) in experiment [12]; 0.372 µM (active) in experiment [16]; 0.469 µM (active) in experiment [6]. The Potency is 2.96 µM (active) in [8]; 0.526 µM (active) in experiment [14]; 0.372 µM (active) in experiment [9]; 0.0662 µM (active) in experiment [15]; 6.62 µM (active) in experiment [10].

Take `CC[C@H](C)n1cc(C)c2c(C(=O)NCc3c(C)cc(C)[nH]c3=O)cc(-c3ccc(N4CCNCC4)nc3)cc21`: the Potency in experiment [1] was 20.9 µM (active); in [16], 29.6 µM (active); in [7], 18.7 µM (active). Further, the Potency result in [11], in experiment [12], in [13] and in experiment [17] was “inactive” each time.

Take `Cc1cc(NC(=O)Nc2ccc(N(C)C)cc2)c2cc(F)cc(F)c2n1`: the Potency result in experiment [2], in experiment [11], in experiment [12], in [13], in [6] and in experiment [15] was “inactive” throughout.

Take `O=C1NC(=O)C(c2cnc3ccccn23)=C1c1cn2c3c(cccc13)CN(C(=O)N1CCOCC1)CC2`: the Potency in [1] is 1.05 µM (active); in experiment [3] it was 0.0066 µM (active); in [4], 0.0042 µM (active); in experiment [13] it was 13.2 µM (active); in [16], 0.001 µM (active); in [7] it was 0.001 µM (active). Further, the Potency in [14] is 1.48 µM (active).

As for `CCCCCCCCCCCCCC(=O)N[C@H](CO)[C@H](O)c1ccc([N+](=O)[O-])cc1`, the Potency in experiment [1] is 18.7 µM (active); in experiment [4] it was 20.9 µM (active); in [12], 16.6 µM (active); in experiment [13], 20.9 µM (active); in [6], 26.4 µM (active); in experiment [17], 14.8 µM (active). Besides, the Potency is 23.5 µM (active) in experiment [7]; 18.7 µM (active) in [8]; 18.7 µM (active) in [9]; 14.8 µM (active) in experiment [15]; 23.5 µM (active) in experiment [10].

For `Cc1ccc2c(=O)c3cccc(CC(=O)O)c3oc2c1C`, the Potency in [2] is 6.62 µM (active); in experiment [7] it was 23.5 µM (active); in [14], 26.4 µM (active). Further, the Potency entry in experiment [11], in experiment [12] and in experiment [13] was “inactive” in each case.

As for `CCOc1ccccc1N=Nc1c(C)[nH]n(-c2nc(-c3ccccc3)cs2)c1=O`, the Potency result in [1], in experiment [3], in [13], in experiment [16], in experiment [6] and in experiment [7] was “inactive” in each case. For the same compound, the Potency in [17] is 1.66 µM (active); in experiment [8], 10.5 µM (active); in [9] it was 1.66 µM (active); in [15], 9.35 µM (active); in experiment [10] it was 16.6 µM (active).
